Source: PubChem BioAssay (Tox21)
Where “and” joins values, the source holds several entries; their conditions need not be identical. Equal values may be shown once. Results filed as inconclusive are left out. Some compounds were tested as several samples or in several runs, with calls that do not always agree. Calls of active or inactive are those of the source. Calls come from the whole dose curve; as a rule, active = well fitted curve in the direction sought with a large enough effect in the repeat runs; inconclusive = weak or mixed curves; inactive = no such curve, though single readings can be large; an effect the other way counts as inactive or inconclusive.

Legend:
[1] = A CellTox Green Cytotoxicity Assay to monitor cytotoxicity in HEK293 cells - 40 hour (AID 1224871); note: nearly all actives have a fitted effect of over 45% in size; note: potency is the fitted concentration of half-maximal effect
In short: (§1)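 Each value comes from one timepoint of a single continuous run in which HEK293 cells with CellTox Green were exposed to compound for up to 40 h at 37 C, dye fluorescence rising with cell death.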

[2] = qHTS RealTime-Glo MT Cell Viability Assay in HEK293 cells - 16 hour (AID 1224872); note: nearly all actives have a fitted effect of over 50% in size; note: potency is the fitted concentration of half-maximal effect; for activity change, negative = cytotoxicity: top concentration of the series differs between compounds
In short: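 Luminescence generated by NanoLuc from substrate produced by living HEK293 cells served as the viability signal. Each value reflects the reading at its stated time point during continuous 40 h compound exposure at 37 C.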

[3] = qHTS RealTime-Glo MT Cell Viability Assay in HepG2 cells - 8 hour (AID 1224873); note: nearly all actives have a fitted effect of over 55% in size; note: potency is the fitted concentration of half-maximal effect
In short: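 Real-time viability: cells seeded at 600 per well together with NanoLuc and cell-permeant prosubstrate, compounds added after 5 h incubation. Luminescence tracked at 0, 8, 16, 24, 32 and 40 h of exposure.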

[4] = A CellTox Green Cytotoxicity Assay to monitor cytotoxicity in HEK293 cells - 24 hour (AID 1224875); note: series mostly up to about 77 µM; nearly all actives have a fitted effect of over 45% in size
In short: as §1

[5] = A CellTox Green Cytotoxicity Assay to monitor cytotoxicity in HepG2 cells - 16 hour (AID 1224876); note: nearly all actives have a fitted effect of over 45% in size; note: potency is the fitted concentration of half-maximal effect
In short: (§2)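 Continuous culture of HepG2 cells with a membrane-impermeant DNA dye; rising fluorescence marks dead cells. Compound exposure lasted up to 40 h at 37 C, with reads every 8 h from 0 h.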

[6] = qHTS RealTime-Glo MT Cell Viability Assay in HepG2 cells - 32 hour (AID 1224877); note: nearly all actives have a fitted effect of over 55% in size
In short: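 Tox21 10K library screened in qHTS format on HepG2 cells carrying RealTime-Glo reagents. Compounds were added after a 5 h preincubation, and the luminescent signal from continuous culture was measured repeatedly during 40 h treatment.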

[7] = A CellTox Green Cytotoxicity Assay to monitor cytotoxicity in HepG2 cells - 24 hour (AID 1224878); note: nearly all actives have a fitted effect of over 45% in size; note: potency is the fitted concentration of half-maximal effect
In short: as §2

[8] = A CellTox Green Cytotoxicity Assay to monitor cytotoxicity in HepG2 cells - 40 hour (AID 1224879); note: nearly all actives have a fitted effect of over 40% in size; note: potency is the fitted concentration of half-maximal effect
In short: as §2

[9] = qHTS RealTime-Glo MT Cell Viability Assay in HEK293 cells - 0 hour (AID 1224880)
In short: (§3)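 qHTS format; HEK293 cells with NanoLuc/prosubstrate reagent, 37 C/5% CO2 for 5 h pre-dosing; compounds 23 nL in DMSO; luminescence at each time point reflects viable cells.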

[10] = qHTS RealTime-Glo MT Cell Viability Assay in HEK293 cells - 40 hour (AID 1224874); conditions: RealTime-Glo luminescence; max response: stronger effect = lower value; note: nearly all actives have a fitted effect of over 50% in size; note: potency is the fitted concentration of half-maximal effect
In short: as §3
% is set by controls: 0 for no effect and ±100 for the full control effect.

CC(=O)OC/C=C(\C)CC/C=C(\C)CCC=C(C)C
inactive: Potency [1] | Potency [2] | Potency [3] | Potency [4] | Potency [5] | Potency [6] | Potency [7] | Potency [8] | Potency [9]

CC(C)(C)c1ccc(O)c(O)c1
inactive: Potency [5] | Potency [7] | Potency [8] | Potency [9]
active: Potency [1] 38.9 µM | Potency [2] 25.4 µM and 13.8 µM | Potency [3] 34.7 µM | Potency [10] 20.2 µM and 36 µM

CCO/C([O-])=N/c1c[n+](N2CCOCC2)no1
inactive: Potency [1] | Potency [2] | Potency [3] | Potency [4] | Potency [5] | Potency [6] | Potency [7] | Potency [8] | Potency [9]

CC(C)CNCC(C)C
inactive: Potency [1] | Potency [2] | Potency [3] | Potency [4] | Potency [5] | Potency [6] | Potency [7] | Potency [8] | Potency [9]

CC(C[N+](C)(C)C)OC(N)=O (stereo not given)
inactive: Potency [1] | Potency [2] | Potency [3] | Potency [4] | Potency [5] | Potency [6] | Potency [7] | Potency [8] | Potency [9]

CCCCCSCCCCC
inactive: Potency [1] | Potency [2] | Potency [3] | max response [10] -8.65% | Potency [5] | Potency [6] | Potency [7] | Potency [8] | Potency [9]

CC(=O)OCC(CCn1cnc2cnc(N)nc21)COC(C)=O
inactive: Potency [1] | Potency [2] | Potency [3] | max response [10] -0.0813% | Potency [5] | Potency [6] | Potency [7] | Potency [8] | Potency [9]

N[C@H](C(=O)O)c1ccc(O)cc1
inactive: Potency [1] | activity change, negative = cytotoxicity [2] 4.17% [at 15.8 µM] | viability change, negative = cytotoxic [3] 0.244% [at 15.8 µM] | max response [10] 2.28% | cytotoxicity increase [5] -12.1% [at 15.8 µM] | cytotoxicity [7] -8.13% [at 15.8 µM] | cytotoxicity increase [8] -4.58% [at 15.8 µM] | activity change, negative = cytotoxicity [9] -0.65% [at 15.8 µM]

Cc1cnc(NS(=O)(=O)c2ccc(N)cc2)nc1
inactive: Potency [1] | Potency [2] | Potency [3] | max response [10] 2.61% | Potency [5] | Potency [6] | Potency [8] | Potency [9]

CC(=O)N(CC(O)CO)c1c(I)c(C(=O)NCCO)c(I)c(C(=O)NCC(O)CO)c1I (stereo not given)
inactive: Potency [1] | Potency [2] | Potency [3] | Potency [4] | Potency [5] | Potency [6] | Potency [7] | Potency [8] | Potency [9]

CCOC(=O)CCC(C)=O
inactive: Potency [1] | Potency [2] | Potency [3] | max response [10] -9.25% | Potency [5] | Potency [6] | Potency [7] | Potency [8] | Potency [9]

Nc1nc2c(ncn2COC(CO)CO)c(=O)[nH]1
inactive: Potency [1] | Potency [4] | Potency [5] | Potency [7] | Potency [8]

CC(C)NC(=O)NC(C)C
inactive: Potency [1] | Potency [2] | Potency [3] | Potency [4] | Potency [5] | Potency [6] | Potency [7] | Potency [8] | Potency [9]

COc1ccc(CCN(C)CCCC(C#N)(c2cc(OC)c(OC)c(OC)c2)C(C)C)cc1OC (stereo not given)
active: Potency [2] 10.7 µM
inactive: Potency [1] | Potency [3] | Potency [4] | Potency [5] | Potency [6] | Potency [7] | Potency [9]

OCCOc1ccc(OCCO)cc1
inactive: Potency [1] | Potency [2] | Potency [3] | Potency [4] | Potency [5] | Potency [6] | Potency [7] | Potency [8] | Potency [9]

N=C(N)c1ccc2cc(OC(=O)c3ccc(N=C(N)N)cc3)ccc2c1
inactive: Potency [1] | Potency [2] | Potency [3] | Potency [4] | Potency [5] | Potency [7] | Potency [8] | Potency [9]

COC(=O)c1c(Cl)c(Cl)c(C(=O)OC)c(Cl)c1Cl
inactive: Potency [3] | max response [10] -27.2% | Potency [6] | Potency [7] | Potency [9]
inactive and 77.6 nM (active): Potency [5]
inactive and 38.9 µM (active): Potency [1]

CC(C)c1cc2c(cc1S(=O)(=O)O)[C@@]1(C)CCC[C@@](C)(C(=O)O)[C@@H]1CC2
inactive: Potency [1] | Potency [2] | Potency [3] | Potency [5] | Potency [6] | Potency [8] | Potency [9]

O=c1cc(-c2ccccc2)oc2ccccc12
inactive: Potency [3] | Potency [4] | Potency [5] | Potency [7] | Potency [9]
inactive and 43.6 µM (active): Potency [8]
active: Potency [2] 19.5 µM and 6.88 µM

C[C@H](NC(CCc1ccccc1)C(=O)O)C(=O)N1CCC[C@H]1C(=O)O (stereo not given in full)
inactive: Potency [1] | Potency [2] | Potency [3] | Potency [4] | Potency [5] | Potency [6] | Potency [8] | Potency [9]

CO[C@]12C[C@@H](COC(=O)c3cncc(Br)c3)CN(C)[C@@H]1Cc1cn(C)c3cccc2c13
active: Potency [5] 23.9 µM | Potency [7] 23.9 µM | Potency [8] 23.9 µM
inactive: Potency [1] | Potency [3] | max response [10] -5.48% | Potency [4] | Potency [6] | Potency [9]

COC(=O)C1=C(C)NC(C)=C(C(=O)OC)C1c1ccccc1[N+](=O)[O-]
inactive: Potency [1] | Potency [2] | Potency [4] | Potency [5] | Potency [6] | Potency [7] | Potency [8]
